ugtP null kill: kills S. aureus RN4220 lacking UgtP; S. aureus RN4220 ugtP deletion, OD600 growth, 16 h; growth inhibition, % (concentration not given with the values); hit rate 0.54% among 330,000; in the data active means growth inhibition above about 68%;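 further: plate controls were untreated wells for no effect and antibiotic for full effect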
CCHFV vOTU inh: blocks the CCHF virus ovarian tumor domain protease; CCHFV vOTU protease, Pep-AMC fluorescence; inhibition, % at 11.5 µM; hit rate 0.55% among 370,000; AID 651958; in the data active means inhibition above about 30%; further: 0% = vehicle wells with enzyme and 100% = no enzyme wells
PfHsp40 yeast: restores yeast growth despite PfHsp40 toxicity. hit rate 0.68% among 340,000. growth rescue, % at 12.5 µM. S. cerevisiae expressing PfHsp40, growth rescue, ATP luminescence; in the data active means growth rescue above about 28%, passing the limit was not always enough;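 further: yeast W303a lacking pdr1 and pdr3 grown in galactose medium; growth measured after three days at 30 °C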
Mtb hypoxia rep: Mtb hypoxia fluorescent reporter inhibition; M. tuberculosis hypoxia-regulated fluorescent reporter, fluorescence; fluorescence inhibition, % (concentration not given with the values); hit rate 0.1% among 300,000; AID 1159583; in the data active means fluorescence inhibition mostly above about 23%, no sharp cut-off; inactive means mostly below about 17%
RN4220 kill: S. aureus RN4220 growth inhibition. inhibition, % (concentration not given with the values). hit rate 0.33% among 330,000. OD600, 16 h; in the data active means inhibition above about 85%;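 further: plate controls were untreated cells for no effect and reference antibiotic for full effect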
Vc quorum ag: induces V. cholerae light production without autoinducers. activation, % at 18.7 µM. AID 588436. hit rate 0.16% among 350,000. V. cholerae BH1578 lux reporter, luminescence, 6 h; in the data active means activation mostly above about 9.7%, no sharp cut-off
Numbers without * were called inactive; i = inactive; ? = inconclusive; nt = no result shown; + = active, no number. Rows were chosen to be rich in hits. Some 1.7% of all compounds tested hit in one or more screens of this group.

SMILES	ugtP null kill	CCHFV vOTU inh	PfHsp40 yeast	Mtb hypoxia rep	RN4220 kill	Vc quorum ag
CCOc1ccc(S(=O)(=O)n2cc(F)c(=O)[nH]c2=O)cc1	29	3	144*	8	18	0
Cc1ccc(C(C)C)c(OCc2nn(CC(=O)c3ccc(OC(F)F)cc3)c3[n+]2CCCCC3)c1	95*	nt	-1	nt	100*	i
O=c1cc(-c2ccc(O)c(O)c2)oc2cc(O)cc(O)c12	13	13	1	5	6	-5
O=C(NNc1c(Cl)cc(Cl)cc1Cl)c1cccc([N+](=O)[O-])c1	-9	-10	192*	2	2	0
CN(C(=O)CSc1nnc(-c2ccccc2)n1C)C1CCS(=O)(=O)C1 (stereo not given)	3	5	44*	-2	3	-1
CN(C)c1ccc(C=NNC(=O)c2cccc(N3CCCC3=O)c2)cc1	-2	nt	nt	-8	0	nt
Cc1ccccc1C(=O)NNC(=S)NC(=O)c1ccccc1	8	-2	169*	2	33	0
Fc1ccc(Nc2nnc(C(F)(F)F)s2)cc1Cl	31	16	149*	-15	46	i
CCn1c(=O)c(CCC(=O)N2CCN(c3ccccn3)CC2)c(C)c2c(C)nn(-c3ccccc3)c21	-6	4	45*	6	2	0
CC(C)(C)c1cc(CCC(=O)NNC(=S)NC(=O)c2ccccc2)cc(C(C)(C)C)c1O	89*	nt	508*	-24	64	0
COc1ccc(Cn2c(SCc3ccc(C)cc3)nc3cc(OC)c(OC)cc3c2=N)cc1Cl	99*	-7	1	6	100*	i
CCOC(=O)NN=C(C)c1ccc(Br)cc1	4	nt	nt	5	7	nt
O=C(O)c1ccc(C=NNC(=O)c2ccc(CN3c4cccc5cccc(c45)S3(=O)=O)cc2)cc1	8	nt	nt	-1	3	nt
O=C(Cc1ccc(Br)cc1)N1CCOCC1	8	-13	36*	15	5	i
O=C(O)c1ccccc1Nc1cc(Cl)c2nonc2c1[N+](=O)[O-]	3	17	0	nt	4	2
CC1CN(C(C)CO)C(=O)c2cccc(NC(=O)Nc3ccc(C(F)(F)F)cc3)c2OC1CN(C)Cc1ccc(Cl)c(Cl)c1 (stereo not given)	-14	nt	nt	3	-4	nt
O=[N+]([O-])c1cc2oc3c(c2c(C=NCc2ccncc2)c1O)CCCC3	-11	nt	48*	18	7	0
CCC1=NN(C(=O)c2ccccc2Br)C(O)(c2ccc(Br)cc2)C1 (stereo not given)	-7	2	1	-4	0	-1
CC1Cc2nc(SCC(=O)NCc3ccccc3)n(Cc3ccccc3)c(=O)c2S1 (stereo not given)	-8	7	1	-8	-4	-2
C#CCOCCOCCOCCNc1nc(N2CCOCC2)nc(N2CCN(C(=O)C(Cc3ccc(O)cc3)n3cc(C(N)CC(C)C)nn3)CC2)n1 (stereo not given)	1	nt	nt	-1	2	nt
COc1ccc(-c2cc(C(F)(F)F)nc(N3CCCCCC3)n2)cc1	95*	-1	-1	14	-4	-2
CC(Sc1ccc(Cl)cc1)C(=O)NCC(c1ccco1)N1CCCCC1 (stereo not given)	3	-7	35*	3	4	-1
CCCc1ccc(Oc2c(-c3ccc(O)c(C)c3O)n[nH]c2C)cc1	97*	8	3	5	77	0
C/C=C(/C)C(=O)O[C@@H]1c2c(ccc3ccc(=O)oc23)O[C@@H]1C(C)(C)OC(C)=O	nt	-2	-2	nt	nt	i
CCc1ccc2[nH]c(=O)c(C3C(C#N)=C(N)Oc4c3ccc3cccnc43)cc2c1 (stereo not given)	-1	11	80*	8	7	i
SMILES	ugtP null kill	CCHFV vOTU inh	PfHsp40 yeast	Mtb hypoxia rep	RN4220 kill	Vc quorum ag
O=C(Nc1nc2ccc(SC(F)F)cc2s1)c1ccc(NS(=O)(=O)c2ccc(F)c(F)c2)cc1	100*	14	-2	3	100*	0
COc1cccc(C(=O)NC(=S)Nc2ccccc2N2CCCC2)c1	91*	11	0	13	-3	-1
CCCN1CCCC[C@H]1C(=O)Nc1c(C)cccc1C	nt	-4	43*	nt	nt	0
CN1c2ccsc2C(=NNc2ccc(F)cc2)CS1(=O)=O	100*	nt	nt	-3	83	nt
O=C1NC(=S)SC1=Cc1ccc(F)cc1	92*	20	2	2	90*	-4
CCOc1ccc(NC(=S)Nc2cc(-c3ccccc3)[nH]n2)cc1	-7	11	106*	-14	-1	0
Cc1ccc(NCC(=O)N2CCN(S(=O)(=O)c3ccccc3)CC2)cc1F	8	-3	0	-8	3	i
CCC(=O)NC(c1ccco1)c1cc(Cl)c2cccnc2c1O (stereo not given)	-5	5	277*	12	7	0
Cc1c(C2(O)CCCCC2)[nH]c2cc(C(F)(F)F)ccc12	-4	21	?	20	-5	i
O=C1C(=Cc2cn(-c3ccccc3)nc2-c2ccc(OCc3ccccc3F)cc2)SC(=S)N1CCS(=O)(=O)O	nt	28	nt	nt	nt	-1
O=C1OC(c2cccs2)=N/C1=C/c1ccc(-c2cccc(C(=O)O)c2)o1	1	16	4	3	3	0
O=C(O)c1ccc(C=NNc2ccc(Cl)nn2)cc1	12	nt	nt	-4	5	nt
CCOC(=O)NNc1ccccc1	5	0	62*	14	3	i
COc1cc(O)oc1C=Nc1ccc(Cl)cc1Cl	2	-1	0	0	2	i
Fc1ccc(CCNC(=S)Nc2ccc(F)c(Cl)c2)cc1	-22	14	113*	2	-2	0
CCCCC[C@H](C)N1C[C@H](COCc2ccccc2)Oc2cc(N3CC[C@H](O)C3)ccc2S1(=O)=O	nt	26	nt	nt	nt	nt
Cc1cccc(C(=O)NN=C2CS(=O)(=O)N(C)c3ccsc32)c1	2	nt	nt	-4	3	nt
CC1(C)SC2C(NC(=O)COc3ccccc3)C(=O)N2C1C(=O)OCc1ccccc1 (stereo not given)	100*	nt	nt	-4	100*	nt
COC(=O)/C=C1\S/C(=N/NC(=O)c2ccccc2)NC1=O	-2	17	0	11	1	0
COc1ccc(-c2cc3c(=O)n(CC(=O)NC4CCN(Cc5ccccc5)CC4)ncn3n2)cc1	19	-6	83*	20	14	i
CCOC(=O)C1CCN(C(=O)c2cc3c(OC)c(OC)c(OC)cc3[nH]2)CC1	1	-4	1	6	2	-8
CCCCn1c(=O)[nH]c(=O)c2c1nc(-c1ccc(CC)c([N+](=O)[O-])c1)n2C	-68	nt	nt	3	2	nt
CCCCC(=O)NC(=S)NNC(=O)CCc1ccccc1	19	-4	337*	13	-7	i
CS(=O)(=O)Nc1ccccc1C(=O)OCC(=O)N1CCC(c2ccccc2)=N1	5	0	6	33*	4	1
C=C(C)CNC(=S)NNC(=O)CCn1c2ccc(Cl)cc2c2cc(Cl)ccc21	43	16	11	0	93*	i
Cc1sc(NC(=O)c2ccco2)c(C(c2ccccc2)N2CCC(C)CC2)c1C (stereo not given)	+	5	1	-14	85	1
